What was measured:
Format in all cases: functional
Plasmodium falciparum [1] = assay: GSK_TCMDC: Inhibition of Plasmodium falciparum 3D7 in whole red blood cells, using parasite LDH activity as an index of growth. Test compounds present at 2uM
Plasmodium falciparum [2] = assay: GSK_TCMDC: Inhibition of Plasmodium falciparum Dd2 in whole red blood cells, using parasite LDH activity as an index of growth. Test compounds present at 2uM
HepG2 = assay: GSK_TCMDC: Percent inhibition of human HepG2 cell line. Test compounds present at 10uM.

Compound | Inhibition (Plasmodium falciparum [1]) | Inhibition (Plasmodium falciparum [2]) | Inhibition (HepG2)
O=C(CN1CCCCC1)Nc1ccc(Nc2nccc(NCC(O)c3ccccc3)n2)cc1 (stereo not drawn) | 100% | 95% | 62%
COCCNCc1ccc(-c2ccc3c(Nc4ccc(Cl)cc4F)ccnc3c2)o1 | 100% | 100% | 15%
O=C(c1ccc(-c2ccc(-c3nc4cc(C(F)(F)F)ccc4[nH]3)s2)cc1)N1CCN(CCc2ccccc2)CC1 | 98% | 60% | 23%
CCOc1ccc(NC(=O)c2cccc(CN3CCCN(Cc4cccc(O)c4)CC3)c2)cc1.O=C(O)C(F)(F)F | 95% | 23% | 22%
O=C(Cc1ccc[n+]([O-])c1)Nc1ccc(-c2cccc(-c3nc4cc(C(F)(F)F)ccc4[nH]3)c2)cc1 | 92% | 49% | 16%
Cc1[nH]c(C)c(-c2ccc(-c3ccc(C(F)F)cc3)nc2)c(=O)c1Cl | 97% | 96% | 0%
COc1c(Br)cc(Br)cc1-c1ccc(CN2CC3CCC2CC3)[nH]1.Cl | 98% | 100% | 91%
Cl.O=c1cc(NCCCNCc2ccc(Cl)c(Cl)c2)[nH]c2cc(Cl)ccc12 | 95% | 51% | 1%
Cc1[nH]c(C)c(-c2ccc(OCCOc3ccc(C(F)(F)F)cn3)cc2)c(=O)c1Br | 97% | 97% | 25%
Cc1cc(N(CCN2CCCCC2)CCN2CCCCC2)nc(Nc2ccc(Cl)cc2)n1.Cl | 100% | 79% | 19%
Cc1cccc2nc(-c3cccc(-c4cccc(NC(=O)c5cnccc5C(F)(F)F)c4)c3)[nH]c12 | 98% | 47% | 7%

Reference: ChEMBL document CHEMBL1157539, “Thousands of chemical starting points for antimalarial lead identification” (Nature, 2010)
